The nature of the first test: differential killing of epithelial or mesenchymal cells, primary screen, imaging, PC-3E GFP, TEM4-18 mCherry, co-culture (AID 1345086).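 Note: cells exposed to compound for 72 h before imaging.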 To be noted: imaging cell counts, measured here: epithelial PC-3E GFP cell survival, at 1 µM.
Consider `CC1=C2[C@H](C=C3CCC[C@@H](C)[C@]3(C)[C@@H]2O)OC1=O`, for which the normalised cell number came to 1.01. With `CCN(Cc1cccc(S(=O)(=O)O)c1)c1cccc(C(=C2C=CC(=[N+](CC)Cc3cccc(S(=O)(=O)O)c3)C=C2)c2ccc(O)cc2S(=O)(=O)[O-])c1`, the normalised cell number was 1.26.

`Cc1c(O)c(O)cc2oc3cc(O)cc(O)c3c(=O)c12` came in with a normalised cell number of 1.06. Regarding `CC(CC(=O)N1C(=S)SC[C@@H]1c1ccccc1)N1C(=S)SC[C@@H]1c1ccccc1` (some centres undefined), the normalised cell number was 1.18.

For `COC(=O)[C@@]12Oc3ccc(-c4ccc5c(c4O)C(O)=C4C(=O)C[C@H](C)[C@H](O)[C@]4(C(=O)OC)O5)c(O)c3C(O)=C1C(=O)C[C@H](C)[C@@H]2O`, the normalised cell number was 0.96. Still for that read-out and setting: the same measure for `CCC(C)[C@H]1O[C@]2(CC[C@@H]1C)C[C@@H]1C[C@@H](C/C=C(\C)[C@@H](OC3C[C@H](OC)C(O[C@H]4C[C@H](OC)[C@@H](O)[C@H](C)O4)[C@H](C)O3)[C@@H](C)/C=C/C=C3\COC4[C@H](O)C(C)=C[C@@H](C(=O)O1)[C@]34O)O2` (some centres undefined): 1.17; for `COc1cc(/C=C/C(=O)O)cc(OC)c1O`: 1.09; for `O=C(O)CNc1ccc(Cl)cc1[N+](=O)[O-]`: 1.11.

`C=C[C@@](C)(O)CCC1C(=C)C[C@H](OC(C)=O)C2C(C)(C)CCCC12C` (some centres undefined) came in with a normalised cell number of 1.03. The same measure, in the same setting: then `C[C@@H]1C(=O)NC(Cc2ccccc2)C(=O)N2CCCC[C@H]2C(=O)O[C@H]([C@@H](C)CCCC[C@@H](C)O)C[C@H]1O` (some centres undefined), with 1.03; and `COC(=O)/C(=C1\OC(=O)C(c2ccccc2)=C1O)c1ccccc1`, with 1.05.

The molecule `Clc1ccc(Br)cc1/C=C/C1CCCNC1` (centres undefined) had a normalised cell number of 1.16. `CC1(C)CC[C@]2(C(=O)O)CC[C@]3(C)C(=CCC4[C@@]5(C)CC[C@H](O)[C@@](C)(CO)C5CC[C@]43C)C2C1` (some centres undefined) returned a normalised cell number of 1.05. The same measure, in the same setting: then `C=C1C(=O)OC(C(=O)O)C1(O)CCCCCCCCC` (centres undefined), with 1.02; and `Cc1ccc(S[C@H]2OC3COC(c4ccccc4)OC3[C@@H]3OC(=O)N[C@H]23)cc1` (some centres undefined), with 0.36; and `O=C(Cc1ccccc1)NCC1O[C@@H](OC2C(NC(=O)Cc3ccccc3)C[C@@H](NC(=O)Cc3ccccc3)[C@H](OC3OC(COS(=O)(=O)O)[C@@H](OS(=O)(=O)O)[C@H](NC(=O)Cc4ccccc4)[C@H]3OS(=O)(=O)O)[C@H]2OS(=O)(=O)O)[C@H](OS(=O)(=O)O)[C@@H](OS(=O)(=O)O)C1OS(=O)(=O)O` (some centres undefined), with 0.9.

With `CC(C)[C@H]1COC(=O)N1C(=O)CC(C)N1C(=S)OC[C@H]1c1ccccc1` (some centres undefined), the normalised cell number is 1.07. On the same count and under the same terms, then `C=CCOC(=O)N1C(=O)O[C@H]2C(OC(C)=O)C(COC(C)=O)O[C@H](Sc3ccc(C)cc3)[C@H]21` (some centres undefined), with 1.08; and `C=C1[C@@H](C)C2[C@H](Cc3c[nH]c4ccccc34)NC(=O)[C@]23C(=O)/C=C/[C@H](O)C(=O)/C(C)=C/[C@@H](C)C/C=C/[C@H]3[C@@H]1O` (some centres undefined), with 0.96. On the same count and under the same terms, the same measure for `COc1ccc2oc(-c3ccccc3)c(OC)c(=O)c2c1`: 1.37.

`COC(=O)C[C@@H]1C2(C)C(=O)[C@@H](CC3C2CC[C@]2(C)C3CC(=O)O[C@H]2c2ccoc2)[C@H](OC(C)=O)C1(C)C` (some centres undefined) came in with a normalised cell number of 1.04.

As for `CCCc1ccc(C(=O)O)nc1`, the normalised cell number was found to be 1.18.

Regarding `CCCCC/C=C/C1=C(CO)[C@H](O)[C@H]2O[C@H]2[C@@H]1O`, the normalised cell number amounted to 1.08. In turn, `C[C@]12C=CC(=O)NC1CCC1C2CC[C@@]2(C)C1CC[C@@H]2C(=O)Nc1cc(C(F)(F)F)ccc1C(F)(F)F` (some centres undefined) displayed a normalised cell number of 1.1.

The molecule `C/C=C/C1=CC(=O)[C@H](O)[C@H]1O` registered a normalised cell number of 1.04.

Molecule `COc1cc(OC)c2c(c1C)C(C)(O)COC2=O` (centres undefined) had a normalised cell number of 1.14. On to `Nc1ccc(Oc2ccccc2)cc1`, for which the normalised cell number amounted to 0.99.

`NCC1O[C@@H](OC2C(N)C[C@@H](N)C(OC3OC(CO)[C@@H](O)C(N)[C@H]3O)[C@H]2O)C(O)[C@@H](O)C1O` (some centres undefined) showed a normalised cell number of 1.02. With `Nc1nc(Cl)nc2c1ncn2C1O[C@H](CO)[C@@H](O)[C@@H]1F` (some centres undefined), the normalised cell number is 0.22.

The test is the same for the next values; noted with them: imaging cell counts, measured here: mesenchymal TEM4-18 mCherry cell survival, at 1 µM.
Molecule `CCC1OC(=O)[C@H](C)C(=O)[C@H](C)[C@@H](OC2O[C@H](C)C[C@H](N(C)C)[C@H]2O)[C@](C)(OC)C[C@@H](C)C(=O)[C@H](C)[C@H]2N(CCCCn3cnc(-c4cccnc4)c3)C(=O)O[C@@]12C` (some centres undefined) came in with a normalised cell number of 1.23. Same read-out and setting: then `COC(=O)[C@H](Cc1ccccc1)NC(=O)/C(=C1\OC(=O)C(c2ccccc2)=C1O)c1ccccc1`, with 0.9.

In the case of `O=C1CC(c2ccc(O)cc2)Oc2ccccc21` (centres undefined), the normalised cell number amounted to 1.08. On the same count and under the same terms, the same measure for `C[C@H]1C(=O)CCC2[C@]3(C)CC[C@@]4(C)C5CC(C)(C)CC[C@]5(C)CC[C@]4(C)C3CC[C@@]21C` (some centres undefined): 1.13; for `C[C@@H]1OC(O[C@H]2[C@H](O)[C@@H](O)[C@H](OC[C@H]3O[C@@H](OC(=O)[C@]45CCC(C)(C)CC4C4=CCC6[C@@]7(C)CC[C@H](OC8OC[C@H](O)[C@H](O)[C@H]8OC8O[C@@H](C)[C@H](O)[C@@H](O)[C@H]8O)[C@@](C)(CO)C7CC[C@@]6(C)[C@]4(C)CC5)[C@H](O)[C@@H](O)[C@@H]3O)O[C@@H]2CO)[C@H](O)[C@H](O)[C@H]1O` (some centres undefined): 0.93; for `C[C@]12CCc3occc3C1CC[C@@]13C[C@@H](CCC12)[C@@](O)(CO)C3` (some centres undefined): 1.06. Same read-out and setting: then `CC(C)CCCC(C)[C@H]1CCC2C3C(=O)C=C4C[C@@H](O)CC[C@]4(C)C3CC[C@@]21C` (some centres undefined), with 0.95; and `NC(CSSCC(N)C(=O)O)C(=O)O` (centres undefined), with 1.15; and `COc1ccc(-c2coc3cc(OC)ccc3c2=O)cc1`, with 1.09. With `O=c1c(O)c(-c2ccccc2)oc2ccc3occc3c12`, the normalised cell number amounted to 0.99. For `CO/N=C(/C(=O)NC1C(=O)N2C(C(=O)O)=C(C[N+]3(C)CCCC3)CSC12)c1csc(N)n1` (centres undefined), the normalised cell number was 1.22. The same measure, in the same setting: the same measure for `CC1=C2[C@H](C=C3CCC[C@@H](C)[C@]3(C)[C@@H]2O)OC1=O`: 0.85; for `CCN(Cc1cccc(S(=O)(=O)O)c1)c1cccc(C(=C2C=CC(=[N+](CC)Cc3cccc(S(=O)(=O)O)c3)C=C2)c2ccc(O)cc2S(=O)(=O)[O-])c1`: 1.11. The same measure, in the same setting: then `Cc1c(O)c(O)cc2oc3cc(O)cc(O)c3c(=O)c12`, with 1.12. Same read-out and setting: the same measure for `CC(CC(=O)N1C(=S)SC[C@@H]1c1ccccc1)N1C(=S)SC[C@@H]1c1ccccc1` (some centres undefined): 1.04; for `COC(=O)[C@@]12Oc3ccc(-c4ccc5c(c4O)C(O)=C4C(=O)C[C@H](C)[C@H](O)[C@]4(C(=O)OC)O5)c(O)c3C(O)=C1C(=O)C[C@H](C)[C@@H]2O`: 1.1; for `CCC(C)[C@H]1O[C@]2(CC[C@@H]1C)C[C@@H]1C[C@@H](C/C=C(\C)[C@@H](OC3C[C@H](OC)C(O[C@H]4C[C@H](OC)[C@@H](O)[C@H](C)O4)[C@H](C)O3)[C@@H](C)/C=C/C=C3\COC4[C@H](O)C(C)=C[C@@H](C(=O)O1)[C@]34O)O2` (some centres undefined): 0.97. Molecule `COc1cc(/C=C/C(=O)O)cc(OC)c1O` showed a normalised cell number of 1.2. The same measure, in the same setting: the same measure for `O=C(O)CNc1ccc(Cl)cc1[N+](=O)[O-]`: 1.17. The same measure, in the same setting: the same measure for `C=C[C@@](C)(O)CCC1C(=C)C[C@H](OC(C)=O)C2C(C)(C)CCCC12C` (some centres undefined): 1.08. On the same count and under the same terms, then `C[C@@H]1C(=O)NC(Cc2ccccc2)C(=O)N2CCCC[C@H]2C(=O)O[C@H]([C@@H](C)CCCC[C@@H](C)O)C[C@H]1O` (some centres undefined), with 0.93; and `COC(=O)/C(=C1\OC(=O)C(c2ccccc2)=C1O)c1ccccc1`, with 1.11.

Molecule `Clc1ccc(Br)cc1/C=C/C1CCCNC1` (centres undefined) returned a normalised cell number of 1.1.

As for `CC1(C)CC[C@]2(C(=O)O)CC[C@]3(C)C(=CCC4[C@@]5(C)CC[C@H](O)[C@@](C)(CO)C5CC[C@]43C)C2C1` (some centres undefined), the normalised cell number came to 0.98. The molecule `C=C1C(=O)OC(C(=O)O)C1(O)CCCCCCCCC` (centres undefined) gave a normalised cell number of 0.98. Still for that read-out and setting: then `Cc1ccc(S[C@H]2OC3COC(c4ccccc4)OC3[C@@H]3OC(=O)N[C@H]23)cc1` (some centres undefined), with 0.55; and `O=C(Cc1ccccc1)NCC1O[C@@H](OC2C(NC(=O)Cc3ccccc3)C[C@@H](NC(=O)Cc3ccccc3)[C@H](OC3OC(COS(=O)(=O)O)[C@@H](OS(=O)(=O)O)[C@H](NC(=O)Cc4ccccc4)[C@H]3OS(=O)(=O)O)[C@H]2OS(=O)(=O)O)[C@H](OS(=O)(=O)O)[C@@H](OS(=O)(=O)O)C1OS(=O)(=O)O` (some centres undefined), with 1.03; and `CC(C)[C@H]1COC(=O)N1C(=O)CC(C)N1C(=S)OC[C@H]1c1ccccc1` (some centres undefined), with 1.12. On the same count and under the same terms, then `C=CCOC(=O)N1C(=O)O[C@H]2C(OC(C)=O)C(COC(C)=O)O[C@H](Sc3ccc(C)cc3)[C@H]21` (some centres undefined), with 0.97.

`C=C1[C@@H](C)C2[C@H](Cc3c[nH]c4ccccc34)NC(=O)[C@]23C(=O)/C=C/[C@H](O)C(=O)/C(C)=C/[C@@H](C)C/C=C/[C@H]3[C@@H]1O` (some centres undefined) displayed a normalised cell number of 1.08. On the same count and under the same terms, then `COc1ccc2oc(-c3ccccc3)c(OC)c(=O)c2c1`, with 1.08; and `COC(=O)C[C@@H]1C2(C)C(=O)[C@@H](CC3C2CC[C@]2(C)C3CC(=O)O[C@H]2c2ccoc2)[C@H](OC(C)=O)C1(C)C` (some centres undefined), with 0.95; and `CCCc1ccc(C(=O)O)nc1`, with 0.99.

In the case of `CCCCC/C=C/C1=C(CO)[C@H](O)[C@H]2O[C@H]2[C@@H]1O`, the normalised cell number came to 1.08.

The molecule `C[C@]12C=CC(=O)NC1CCC1C2CC[C@@]2(C)C1CC[C@@H]2C(=O)Nc1cc(C(F)(F)F)ccc1C(F)(F)F` (some centres undefined) displayed a normalised cell number of 0.91. In turn, `C/C=C/C1=CC(=O)[C@H](O)[C@H]1O` gave a normalised cell number of 1.07.

Molecule `COc1cc(OC)c2c(c1C)C(C)(O)COC2=O` (centres undefined) returned a normalised cell number of 1.02. Turning to `Nc1ccc(Oc2ccccc2)cc1`, the normalised cell number turned out to be 0.94. In turn, `NCC1O[C@@H](OC2C(N)C[C@@H](N)C(OC3OC(CO)[C@@H](O)C(N)[C@H]3O)[C@H]2O)C(O)[C@@H](O)C1O` (some centres undefined) gave a normalised cell number of 1.13. Same read-out and setting: the same measure for `Nc1nc(Cl)nc2c1ncn2C1O[C@H](CO)[C@@H](O)[C@@H]1F` (some centres undefined): 0.39.

(Values after PubChem BioAssay.)
